Measurements: PubChem BioAssay (NCATS)
Inconclusive results are not listed. Calls of active or inactive are those of the source. Unless noted, the call rests on the fitted dose curve; in most records, active means well fitted curve in the direction sought with a large enough effect; inconclusive means small, poorly fitted or top-dose-only effect, or another doubt; inactive means no such curve, though single readings can be large; an effect the other way counts as inactive or inconclusive.

Key:
[1] = biological target: Lysosomal acid glucosylceramidase (Homo sapiens) (UniProt P04062); test: Glucocerebrosidase-p2 (AID 348; in the data active means potency below about 10 µM; further: potency means the concentration at half of the fitted maximal effect); conditions: purified GBA, blue fluorogenic substrate, 40 min
Outline: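 Compounds titrated from 0.6 nM upwards against 0.2 nM enzyme in pH 5.9 citric acid/KH2PO4, taurocholate, tween-20; blue fluorogenic substrate 80 uM, 40 min room temperature, stopped and read Ex 365/Em 440 for AC50.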

[2] = S16 Schwann cell viability assay (CellTiter-Glo assay) (AID 624031); conditions: S16 rat Schwann cells viability, 24 h; series mostly up to 57.5 µM;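 further: native untransfected S16 rat Schwann cells; nearly all actives have a fitted effect of over 70% in size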
Outline: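 Counter-screen for cytotoxicity: parental S16 rat Schwann cells lacking the PMP22 reporters, treated 24 h with compound, viability from cellular ATP by CellTiter-Glo luminescence, normalized to DMSO (0%) and no-cell wells.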

[3] = S16 Schwann cell PMP22 intronic element firefly luciferase assay (AID 624032); conditions: S16 rat Schwann cells, PMP22 element FLuc, 24 h; series mostly up to 57.5 µM; further: nearly all actives have a fitted effect of over 30% in size
Outline: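 Rat S16 Schwann cells stably carrying firefly luciferase driven by a PMP22 intronic element, in 10% FBS, treated 24 h at 37 C. ONE-Glo luminescence normalized to PTC124 control and DMSO (0%); curves classed by r2, magnitude and activity.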

[4] = S16 Schwann cell PMP22 intronic element beta-lactamase assay (AID 624044; calls by dose curve; further: nearly all actives have a fitted effect of over 15% in size); conditions: S16 rat Schwann cells, PMP22 element beta-lactamase FRET, 24 h; series mostly up to 38.3 µM
Outline: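 Rat S16 Schwann cells with beta-Lac driven by a PMP22 intronic element, compound-treated 24 h at 37 °C. LiveBLAzer FRET B/G read: 460 nm normalized to potassium clavulanate vs DMSO; 535 nm FRET as viability; concentration-effect curves classified.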

AA1029 = test: qHTS profiling for inhibitors of Plasmodium falciparum proliferation (AID 504749); further: nearly all actives have a fitted effect of over 60% in size; conditions: P. falciparum in erythrocytes, SYBR Green DNA, 72 h; series mostly up to 28.7 µM
Outline: (§1)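 Readout was DNA-dye fluorescence from lysed cultures, ex 485/em 535 nm. Parasitized red cells had grown 72 h with compound; data scaled between 0.29 uM artemisinin and DMSO wells and corrected using vehicle-only plates.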

C2A = test: as above; conditions: P. falciparum in erythrocytes, SYBR Green DNA, 72 h; series mostly up to 28.7 µM
Outline: as §1

CP211 = test: as above; conditions: P. falciparum in erythrocytes, SYBR Green DNA, 72 h; series mostly up to 28.7 µM
Outline: as §1

CP217 = test: as above; conditions: P. falciparum in erythrocytes, SYBR Green DNA, 72 h; series mostly up to 28.7 µM
Outline: as §1

CP250 = test: as above; conditions: P. falciparum in erythrocytes, SYBR Green DNA, 72 h; series mostly up to 28.7 µM
Outline: as §1

CP252 = test: as above; conditions: P. falciparum in erythrocytes, SYBR Green DNA, 72 h; series mostly up to 28.7 µM
Outline: as §1

CP256 = test: as above; conditions: P. falciparum in erythrocytes, SYBR Green DNA, 72 h; series mostly up to 28.7 µM
Outline: as §1

CP260 = test: as above; conditions: P. falciparum in erythrocytes, SYBR Green DNA, 72 h; series mostly up to 28.7 µM
Outline: as §1

CP269 = test: as above; conditions: P. falciparum in erythrocytes, SYBR Green DNA, 72 h; series mostly up to 28.7 µM
Outline: as §1

CP297 = test: as above; conditions: P. falciparum in erythrocytes, SYBR Green DNA, 72 h; series mostly up to 28.7 µM
Outline: as §1

CP329 = test: as above; conditions: P. falciparum in erythrocytes, SYBR Green DNA, 72 h; series mostly up to 28.7 µM
Outline: as §1

N140 = test: as above; conditions: P. falciparum in erythrocytes, SYBR Green DNA, 72 h; series mostly up to 28.7 µM
Outline: as §1

P93_24 = test: as above; conditions: P. falciparum in erythrocytes, SYBR Green DNA, 72 h; series mostly up to 28.7 µM
Outline: as §1

PC15 = test: as above; conditions: P. falciparum in erythrocytes, SYBR Green DNA, 72 h; series mostly up to 28.7 µM
Outline: as §1

SC27B = test: as above; conditions: P. falciparum in erythrocytes, SYBR Green DNA, 72 h; series mostly up to 28.7 µM
Outline: as §1

[5] = biological target: DNA repair nuclease/redox regulator APEX1 (Homo sapiens) (UniProt P27695); test: qHTS Validation Assay for Inhibitors of the Human Apurinic/apyrimidinic Endonuclease 1 (APE1) (AID 1705;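 further: TAMRA fluorescence gain over two minutes as APE1 cuts a quenched THF abasic duplex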); conditions: purified APE1 endonuclease activity, fluorescence, titration; series mostly up to 57.1 µM
Outline: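 Read-out: TAMRA fluorescence (525 nm ex, 598 nm em) from cleavage of a quenched THF abasic-site duplex, 50 nM final; activity taken as intensity change between third and first of three reads 60 s apart.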

Measured: Potency

Lysosomal acid glucosylceramidase (Homo sapiens), sequence (P04062 whole entry, looked up): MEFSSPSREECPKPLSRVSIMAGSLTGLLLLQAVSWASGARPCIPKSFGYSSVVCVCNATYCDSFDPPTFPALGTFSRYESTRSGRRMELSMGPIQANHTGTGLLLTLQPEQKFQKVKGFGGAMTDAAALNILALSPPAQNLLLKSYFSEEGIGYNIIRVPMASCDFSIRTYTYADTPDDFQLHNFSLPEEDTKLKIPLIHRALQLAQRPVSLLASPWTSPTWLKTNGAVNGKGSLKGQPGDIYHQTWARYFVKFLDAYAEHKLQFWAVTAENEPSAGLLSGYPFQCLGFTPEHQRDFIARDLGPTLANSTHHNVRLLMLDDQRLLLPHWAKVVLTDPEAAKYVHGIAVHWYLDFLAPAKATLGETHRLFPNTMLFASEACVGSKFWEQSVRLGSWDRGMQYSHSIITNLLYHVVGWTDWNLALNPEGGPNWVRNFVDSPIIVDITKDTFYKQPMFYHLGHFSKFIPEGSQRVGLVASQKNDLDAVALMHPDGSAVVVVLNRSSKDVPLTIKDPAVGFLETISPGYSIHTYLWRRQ
DNA repair nuclease/redox regulator APEX1 (Homo sapiens), sequence (P27695 whole entry, looked up): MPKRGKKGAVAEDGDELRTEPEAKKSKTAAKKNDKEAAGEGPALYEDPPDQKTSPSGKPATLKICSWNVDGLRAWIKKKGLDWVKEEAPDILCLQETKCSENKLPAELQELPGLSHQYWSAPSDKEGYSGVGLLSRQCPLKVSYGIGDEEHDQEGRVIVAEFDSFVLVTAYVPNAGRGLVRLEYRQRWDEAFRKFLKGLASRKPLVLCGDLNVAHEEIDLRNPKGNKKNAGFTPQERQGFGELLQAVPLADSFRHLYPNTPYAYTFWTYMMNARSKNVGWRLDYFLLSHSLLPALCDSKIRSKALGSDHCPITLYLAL

COC(=O)[C@@H]1[C@@H]2C[C@H]3c4[nH]c5ccccc5c4CCN3C[C@@H]2CC[C@@H]1O
inactive: [1] > 11.4 µM | [2] | [3] | [4] | AA1029 | C2A | CP211 | CP217 | CP250 | CP252 | CP256 | CP260 | CP269 | CP297 | CP329 | N140 | P93_24 | PC15 | SC27B

COc1ccccc1NC(=O)Nc1nc(-c2cccnc2)nc2ccccc12
inactive: [5]

C[C@@H](C(=O)O)c1ccc(-c2ccccc2)c(F)c1
not listed: [1] | [4] | [5]
inactive: all other assays above

CCOC(=O)C(CCc1ccccc1)NC1CCc2ccccc2N(CC(=O)O)C1=O (stereo not drawn)
inactive: [4]
